In PubChem BioAssay (EPA / NIEHS) one finds outcome and AC50 data, which are given here for 6 molecules.

What is called AC50 is the concentration giving half of the maximal activity seen.

SMILES strings stand for the structures. Inconclusive results are not listed. Active and inactive are the calls of the source. The calls were made as follows, unless noted: active = hit-call score of the fitted dose curve at least 0.9, where 1 is the maximum; inconclusive = response in the unintended direction; inactive = score below 0.9.

The nature of assay [1]: ATG_M_19_TRANS: Attagene TRANS-FACTORIAL HepG2 Assay for M19 Transcription Factor (Internal Marker) (AID 2282974). To be noted: HepG2 Attagene TRANS-FACTORIAL M19 internal marker reporter. The gist of the method: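 Cells: human HepG2, transiently transfected with multiplexed reporter transcription units. Exposure: 24 h. Detection: RT-PCR of reporter mRNA with capillary electrophoresis. Analysis: gain-of-signal vs DMSO.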

Assay [2] concerns the target Oxysterols receptor LXR-alpha (Homo sapiens) (UniProt Q13133). Description: ATG_LXRa_TRANS: Attagene TRANS-FACTORIAL HepG2 Assay for human Liver X Receptor alpha (LXRa) (AID 2282980). The note with it: HepG2 Attagene TRANS reporter, LXRa transactivation. The gist of the method:
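Read-out: reporter transcript levels by RT-PCR plus capillary electrophoresis, fluorescence intensity. Transiently transfected HepG2, exogenous NR-GAL4 chimera, GAL4-UAS reporters; 24 h compound exposure. Activity = increase over DMSO negative control.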

Assay [3] deals with human Peroxisome Proliferator-activated Receptor delta (PPARd), PPARD (gene 5467) (UniProt Q03181). The assay can be described thus: ATG_PPARd_TRANS: Attagene TRANS-FACTORIAL HepG2 Assay for human Peroxisome Proliferator-activated Receptor delta (PPARd) (AID 2283002). The gist of the method: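 HepG2 cells transiently transfected with multiplexed GAL4-UAS reporter units and exogenous chimeric NR-Gal4 proteins; 24 h compound exposure. Reporter mRNA measured by RT-PCR, 6-FAM labelling, HpaI digestion and capillary electrophoresis; gain of signal versus DMSO.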

Assay [4] concerns the target human RAR-related Orphan Receptor beta (RORb), RORB (gene 6096) (UniProt Q92753). The assay can be described thus: ATG_RORb_TRANS: Attagene TRANS-FACTORIAL HepG2 Assay for human RAR-related Orphan Receptor beta (RORb) (AID 2283010). The method, boiled down: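 HepG2, transient MRTU transfection (GAL4-UAS reporters, exogenous NR-Gal4 chimeras); 24 h compound exposure; total RNA → RT-PCR → 6-FAM primer extension → HpaI digest → CE fluorescence. Positive direction vs DMSO baseline.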

The target in assay [5] is human RAR-related Orphan Receptor gamma (RORg), RORC (gene 6097) (UniProt P51449). The assay can be described thus: ATG_RORg_TRANS: Attagene TRANS-FACTORIAL HepG2 Assay for human RAR-related Orphan Receptor gamma (RORg) (AID 2283011). The method, boiled down:
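Transient MRTU transfection of HepG2 (TRANS format, exogenous NR-Gal4 chimera). 24 h dosing. Total RNA → oligo(dT) RT → PCR → 6-FAM labelling → HpaI cut → CE. Gain vs DMSO.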

For assay [6], the target named is Retinoic acid receptor RXR-alpha (Homo sapiens) (UniProt P19793). The assay can be described thus: ATG_RXRa_TRANS: Attagene TRANS-FACTORIAL HepG2 Assay for human Retinoid X Receptor alpha (RXRa) (AID 2283012). The gist of the method:
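Read-out: fluorescent reporter-transcript fragments quantified by capillary electrophoresis after RT-PCR. Transiently transfected HepG2 cells carrying GAL4-UAS reporters and NR-GAL4 chimeras were exposed to chemical for 24 h; activity scored as increase over DMSO.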

Assay [7] can be described thus: ATG_XTT_Cytotoxicity: Cytotoxicity Assessment in the Attagene TRANS-FACTORIAL HepG2 Assay (AID 2283584). The method, boiled down:
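XTT readout of cell number in transfected HepG2 cells, 24 h post-dosing; DMSO serves as negative control and baseline, with activity taken as loss of viability signal.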

Assay [8] can be described thus: CCTE_Harrill_HTTr_Viability_MCF7: CCTE's 6-hour Cell Viability Assessment for the High-Throughput Transcriptomics (HTTr) Platform, in MCF-7 cells cultured in DMEM + 10% fetal bovine serum, Harrill Lab (AID 2284010; active = hit-call score of the fitted dose curve at least 0.9, where 1 is the maximum; inactive = score below 0.9). The gist of the method:
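PI exclusion, high-content imaging; 8-pt dilution series, 6 h exposure; bidirectional fit vs DMSO (neg. ctrl/baseline); gain of signal = loss of membrane integrity.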

A short description of assay [9]: CCTE_Harrill_HTTr_Apoptosis_MCF7: CCTE's 6-hour Apoptosis Assessment for the High-Throughput Transcriptomics (HTTr) Platform, in MCF-7 cells cultured in DMEM + 10% fetal bovine serum, Harrill Lab (AID 2284011; active = hit-call score of the fitted dose curve at least 0.9, where 1 is the maximum; inactive = score below 0.9). The method, boiled down: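 Read-out: CellEvent Caspase 3/7 Green signal by high content imaging, gain-of-signal indicating apoptosis. MCF-7 cells, DMEM + 10% FBS, eight-point dilution series, 6 h exposure. Curves fitted bidirectionally relative to DMSO negative control.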

Assay [10] addresses Bile acid receptor (Homo sapiens) (UniProt Q96RI1). Description: ATG_IR1_CIS: Attagene CIS-FACTORIAL HepG2 Assay for human Nuclear Receptor Subfamily 1 Group H Member 4 (NR1H4), IR1 submotif (AID 2282946; active = hit-call score of the fitted dose curve at least 0.9, where 1 is the maximum; inactive = score below 0.9). The note with it: IR1 reporter transcription, actives raise or lower the signal. The method, boiled down: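 Readout: reporter transcript levels by RT-PCR with fluorescent capillary electrophoresis, from HepG2 cells transiently transfected with multiplexed cis-regulated reporters and dosed 24 h. Gain- or loss-of-signal fitted versus DMSO negative control.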

Assay [11] deals with Glucocorticoid receptor (Homo sapiens) (UniProt P04150). The assay can be described thus: ATG_GR_TRANS: Attagene TRANS-FACTORIAL HepG2 Assay for human Glucocorticoid Receptor (GR) (AID 2282978).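 Also: activators score as hits since higher reporter transcript over DMSO is fitted.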 To be noted: HepG2 Attagene TRANS GR reporter, mRNA transcription. The method, boiled down: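 In this trans-factorial format, exogenous NR-GAL4 chimeric proteins in transfected HepG2 cells regulate GAL4-UAS reporter transcription. After 24 h treatment, reporter mRNA induction relative to DMSO is read by RT-PCR and capillary electrophoresis.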

Assay [12] addresses Nuclear receptor subfamily 4 group A member 2 (Homo sapiens) (UniProt P43354). The assay can be described thus: ATG_NURR1_TRANS: Attagene TRANS-FACTORIAL HepG2 Assay for human Nuclear Receptor Related Protein 1 (NURR1) (AID 2282985). The note with it: HepG2 Attagene TRANS reporter, mRNA readout. The gist of the method:
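Chimeric NR-Gal4 proteins were expressed in human HepG2 cells bearing GAL4-UAS reporter units, and induced reporter mRNA was quantified 24 h post-dosing by RT-PCR and capillary electrophoresis.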

Assay [13] can be described thus: ATG_NF_kB_CIS: Attagene CIS-FACTORIAL HepG2 Assay for human Nuclear Factor Kappa B (NF-kB) (AID 2282991; active = hit-call score of the fitted dose curve at least 0.9, where 1 is the maximum; inactive = score below 0.9). To be noted: HepG2 Attagene cis-factorial NF-kB reporter mRNA; actives raise or lower the signal. The method, boiled down: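 Endogenous transcription factor activity in HepG2 was captured via cis-regulated reporter constructs; after 24 h dosing, reporter mRNA was reverse-transcribed, amplified, fluorescently labelled and sized by capillary electrophoresis, with activity fitted bidirectionally relative to DMSO.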

Assay [14] deals with Nuclear receptor subfamily 1 group I member 2 (Homo sapiens) (UniProt O75469). Description: ATG_PXR_TRANS: Attagene TRANS-FACTORIAL HepG2 Assay for human Pregnane X Receptor (PXR) (AID 2283008). The gist of the method:
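Multiplexed TRANS reporter panel in HepG2; this component tracks PXR-Gal4-driven reporter mRNA after 24 h dosing, measured by RT-PCR with capillary electrophoresis fluorescence, fitted against DMSO.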

Assay [15] deals with human Vitamin D Receptor (VDR), VDR (gene 7421) (UniProt P11473). Description: ATG_VDR_TRANS: Attagene TRANS-FACTORIAL HepG2 Assay for human Vitamin D Receptor (VDR) (AID 2283022). The gist of the method:
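RT-PCR/capillary electrophoresis read-out of reporter mRNA induction in transiently transfected HepG2; 24 h dosing; chimeric NR-Gal4 (TRANS format); gain-of-signal fit against DMSO baseline.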

Assay [16] is described as follows: TOX21_p53_BLA_p3_viability: Viability Assessment in the Tox21 HCT-116 p53 Agonism Beta-lactamase Assay, Phase 3 (AID 2283593).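 Also: cells exposed to compound for 16 h before reading.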 The gist of the method:
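HCT-116 cells (4000/well) rested 5 h at 37C, then got DMSO compounds by pin tool (217-fold dilution) for 16 h at 37C, 5% CO2. After the bla read, CellTiter-Glo was added and luminescence read at 30 min, room temperature.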

Assay [17] addresses Retinoic acid receptor alpha (Homo sapiens) (UniProt P10276). Description: ATG_DR5_RAR_CIS: Attagene CIS-FACTORIAL HepG2 Assay for human Retinoic Acid Receptor Alpha (RARE), DR5 submotif (AID 2282934; active = hit-call score of the fitted dose curve at least 0.9, where 1 is the maximum; inactive = score below 0.9). To be noted: HepG2 Attagene cis-factorial RARE DR5 reporter, mRNA; actives raise or lower the signal. The method, boiled down: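 HepG2 cells transiently transfected with multiplexed reporter units under cis (DR5 RARE) promoters, so endogenous transcription factor activity is measured. After 24 h compound exposure, reporter mRNA is quantified by RT-PCR with fluorescent labelling and capillary electrophoresis; bidirectional fitting versus DMSO.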

The nature of assay [18]: ATG_PPRE_CIS: Attagene CIS-FACTORIAL HepG2 Assay for human Peroxisome Proliferator-activated Response Element (PPRE) (AID 2282958; active = hit-call score of the fitted dose curve at least 0.9, where 1 is the maximum; inactive = score below 0.9). The note with it: HepG2 PPRE cis-element reporter, Attagene transcription factor profiling; actives raise or lower the signal. The gist of the method:
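Cells are first transfected transiently with the multiplexed reporter library, then dosed for 24 h. Total RNA is reverse-transcribed, amplified, fluorescently end-labeled and HpaI-cut before capillary electrophoresis; activity is fitted bidirectionally against DMSO controls.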

The target of assay [19] is Nuclear receptor subfamily 1 group I member 3 (Homo sapiens) (UniProt Q14994). The assay can be described thus: ATG_CAR_TRANS: Attagene TRANS-FACTORIAL HepG2 Assay for human Constitutive Androstane Receptor (CAR) (AID 2282969).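 Also: activators raise reporter mRNA above DMSO so AC50 marks induction.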 To be noted: HepG2 Attagene TRANS-FACTORIAL CAR reporter. The method, boiled down:
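Steps: transient transfection of HepG2 with multiple GAL4-UAS reporter units; 24 h compound incubation; RNA isolation, RT-PCR, 6-FAM primer extension, HpaI digest; capillary electrophoresis. Gain-of-signal relative to DMSO negative control.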

Assay [20] addresses human Peroxisome Proliferator-activated Receptor alpha (PPARa), PPARA (gene 5465) (UniProt Q07869). The assay can be described thus: ATG_PPARa_TRANS: Attagene TRANS-FACTORIAL HepG2 Assay for human Peroxisome Proliferator-activated Receptor alpha (PPARa) (AID 2283001). The gist of the method:
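Exposure: 24 h, transiently transfected HepG2 cells. Endpoint: GAL4-UAS reporter mRNA, RT-PCR with capillary electrophoresis fluorescence. Baseline: DMSO; increases fitted.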

human Vitamin D Receptor (VDR), VDR (gene 7421), sequence (P11473 whole entry, looked up, the tested form may be a part): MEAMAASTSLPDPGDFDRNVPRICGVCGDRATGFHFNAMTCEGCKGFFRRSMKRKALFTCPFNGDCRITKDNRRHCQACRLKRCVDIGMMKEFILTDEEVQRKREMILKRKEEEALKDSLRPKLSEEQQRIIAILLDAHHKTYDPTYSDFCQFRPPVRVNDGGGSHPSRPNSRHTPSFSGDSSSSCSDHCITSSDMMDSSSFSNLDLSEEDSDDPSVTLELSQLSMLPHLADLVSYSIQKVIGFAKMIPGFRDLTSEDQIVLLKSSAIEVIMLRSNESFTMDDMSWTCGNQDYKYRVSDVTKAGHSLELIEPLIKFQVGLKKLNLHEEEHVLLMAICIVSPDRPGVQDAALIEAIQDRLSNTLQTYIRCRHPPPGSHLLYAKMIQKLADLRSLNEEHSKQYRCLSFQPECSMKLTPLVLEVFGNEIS
Glucocorticoid receptor (Homo sapiens), sequence (P04150 whole entry, looked up, the tested form may be a part): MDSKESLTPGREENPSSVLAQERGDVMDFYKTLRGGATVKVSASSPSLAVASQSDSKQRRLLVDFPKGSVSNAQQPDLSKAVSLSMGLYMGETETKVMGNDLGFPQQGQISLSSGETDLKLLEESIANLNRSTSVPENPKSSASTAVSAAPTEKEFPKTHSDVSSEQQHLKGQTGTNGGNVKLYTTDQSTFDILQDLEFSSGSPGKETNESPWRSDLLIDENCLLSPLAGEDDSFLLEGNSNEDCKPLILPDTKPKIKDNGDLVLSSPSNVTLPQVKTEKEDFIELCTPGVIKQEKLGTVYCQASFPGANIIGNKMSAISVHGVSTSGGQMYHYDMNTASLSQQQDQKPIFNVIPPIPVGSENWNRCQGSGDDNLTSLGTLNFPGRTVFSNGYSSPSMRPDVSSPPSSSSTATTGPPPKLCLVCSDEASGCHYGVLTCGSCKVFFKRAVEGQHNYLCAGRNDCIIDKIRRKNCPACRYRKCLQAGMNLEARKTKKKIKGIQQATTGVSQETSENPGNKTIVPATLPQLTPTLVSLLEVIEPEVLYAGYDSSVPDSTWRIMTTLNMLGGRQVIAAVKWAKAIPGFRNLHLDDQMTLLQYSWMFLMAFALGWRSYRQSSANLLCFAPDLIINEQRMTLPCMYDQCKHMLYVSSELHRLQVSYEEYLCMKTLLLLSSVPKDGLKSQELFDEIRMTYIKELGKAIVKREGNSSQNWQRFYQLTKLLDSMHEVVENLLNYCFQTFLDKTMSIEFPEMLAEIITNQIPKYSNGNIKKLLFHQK
human RAR-related Orphan Receptor beta (RORb), RORB (gene 6096), sequence (Q92753 whole entry, looked up, the tested form may be a part): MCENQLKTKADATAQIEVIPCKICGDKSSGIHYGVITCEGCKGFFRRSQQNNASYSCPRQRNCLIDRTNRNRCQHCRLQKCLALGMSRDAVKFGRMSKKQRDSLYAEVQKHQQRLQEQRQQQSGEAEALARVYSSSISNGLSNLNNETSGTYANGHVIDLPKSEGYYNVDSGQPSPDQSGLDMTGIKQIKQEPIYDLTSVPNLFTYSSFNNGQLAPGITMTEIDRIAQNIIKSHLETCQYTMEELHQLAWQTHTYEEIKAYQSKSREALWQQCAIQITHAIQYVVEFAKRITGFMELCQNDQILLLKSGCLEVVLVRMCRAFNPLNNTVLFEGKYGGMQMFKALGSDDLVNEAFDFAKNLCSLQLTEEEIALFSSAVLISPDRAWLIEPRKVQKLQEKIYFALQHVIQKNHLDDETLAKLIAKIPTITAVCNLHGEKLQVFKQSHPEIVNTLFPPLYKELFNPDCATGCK
Oxysterols receptor LXR-alpha (Homo sapiens), sequence (Q13133 whole entry, looked up, the tested form may be a part): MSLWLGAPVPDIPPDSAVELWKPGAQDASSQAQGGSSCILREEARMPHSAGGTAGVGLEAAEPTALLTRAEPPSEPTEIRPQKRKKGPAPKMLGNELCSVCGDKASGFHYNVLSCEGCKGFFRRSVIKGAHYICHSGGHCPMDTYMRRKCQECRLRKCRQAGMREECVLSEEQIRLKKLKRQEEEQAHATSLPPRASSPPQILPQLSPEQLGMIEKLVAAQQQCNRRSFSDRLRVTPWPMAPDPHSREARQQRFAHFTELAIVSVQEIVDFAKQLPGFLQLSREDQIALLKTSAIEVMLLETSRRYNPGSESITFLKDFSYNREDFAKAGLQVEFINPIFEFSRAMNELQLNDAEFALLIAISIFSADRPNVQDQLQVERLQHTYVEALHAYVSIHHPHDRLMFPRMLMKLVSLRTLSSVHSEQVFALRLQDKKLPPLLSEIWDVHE
Retinoic acid receptor alpha (Homo sapiens), sequence (P10276 whole entry, looked up): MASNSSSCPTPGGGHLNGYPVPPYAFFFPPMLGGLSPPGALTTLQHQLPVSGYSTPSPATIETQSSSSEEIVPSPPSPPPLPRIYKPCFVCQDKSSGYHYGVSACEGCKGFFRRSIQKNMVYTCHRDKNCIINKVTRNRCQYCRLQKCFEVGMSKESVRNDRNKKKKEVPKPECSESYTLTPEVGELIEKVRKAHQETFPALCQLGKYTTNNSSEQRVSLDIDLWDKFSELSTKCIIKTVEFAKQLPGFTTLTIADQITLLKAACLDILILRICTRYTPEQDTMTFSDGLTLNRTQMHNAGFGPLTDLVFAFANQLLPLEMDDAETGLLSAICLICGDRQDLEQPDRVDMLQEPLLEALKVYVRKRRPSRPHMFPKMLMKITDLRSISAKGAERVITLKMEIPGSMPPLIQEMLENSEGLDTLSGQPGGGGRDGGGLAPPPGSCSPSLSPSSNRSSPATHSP
human RAR-related Orphan Receptor gamma (RORg), RORC (gene 6097), sequence (P51449 whole entry, looked up, the tested form may be a part): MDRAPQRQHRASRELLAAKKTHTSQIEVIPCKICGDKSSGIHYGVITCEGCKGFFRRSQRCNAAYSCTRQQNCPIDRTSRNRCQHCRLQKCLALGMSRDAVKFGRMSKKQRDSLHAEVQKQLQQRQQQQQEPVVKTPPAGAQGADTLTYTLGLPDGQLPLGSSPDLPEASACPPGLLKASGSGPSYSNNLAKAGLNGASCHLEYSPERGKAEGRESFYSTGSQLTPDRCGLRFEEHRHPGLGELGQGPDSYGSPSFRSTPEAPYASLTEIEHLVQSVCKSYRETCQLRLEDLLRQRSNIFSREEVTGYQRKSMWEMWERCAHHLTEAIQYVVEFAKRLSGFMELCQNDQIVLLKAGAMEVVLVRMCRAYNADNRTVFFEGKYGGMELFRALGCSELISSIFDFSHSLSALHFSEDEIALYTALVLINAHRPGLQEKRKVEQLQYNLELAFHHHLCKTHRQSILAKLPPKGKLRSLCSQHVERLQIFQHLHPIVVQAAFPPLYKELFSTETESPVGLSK
Nuclear receptor subfamily 4 group A member 2 (Homo sapiens), sequence (P43354 whole entry, looked up, the tested form may be a part): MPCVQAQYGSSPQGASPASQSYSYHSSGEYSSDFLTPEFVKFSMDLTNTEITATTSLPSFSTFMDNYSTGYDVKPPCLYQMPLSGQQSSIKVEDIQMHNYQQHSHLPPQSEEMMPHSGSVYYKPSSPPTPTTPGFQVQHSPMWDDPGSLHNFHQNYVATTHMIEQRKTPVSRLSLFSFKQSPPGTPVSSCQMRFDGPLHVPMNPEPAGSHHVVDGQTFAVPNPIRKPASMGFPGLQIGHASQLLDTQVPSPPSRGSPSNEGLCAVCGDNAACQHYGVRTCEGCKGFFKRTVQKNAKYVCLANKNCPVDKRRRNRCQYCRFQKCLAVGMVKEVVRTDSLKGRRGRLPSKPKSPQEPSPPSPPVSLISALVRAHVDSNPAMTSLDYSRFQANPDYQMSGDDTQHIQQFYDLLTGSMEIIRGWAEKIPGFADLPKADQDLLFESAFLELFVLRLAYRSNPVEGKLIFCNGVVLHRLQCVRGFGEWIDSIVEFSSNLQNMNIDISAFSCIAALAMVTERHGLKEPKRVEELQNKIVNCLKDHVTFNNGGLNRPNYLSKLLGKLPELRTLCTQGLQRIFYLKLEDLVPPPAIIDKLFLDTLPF
Retinoic acid receptor RXR-alpha (Homo sapiens), sequence (P19793 whole entry, looked up, the tested form may be a part): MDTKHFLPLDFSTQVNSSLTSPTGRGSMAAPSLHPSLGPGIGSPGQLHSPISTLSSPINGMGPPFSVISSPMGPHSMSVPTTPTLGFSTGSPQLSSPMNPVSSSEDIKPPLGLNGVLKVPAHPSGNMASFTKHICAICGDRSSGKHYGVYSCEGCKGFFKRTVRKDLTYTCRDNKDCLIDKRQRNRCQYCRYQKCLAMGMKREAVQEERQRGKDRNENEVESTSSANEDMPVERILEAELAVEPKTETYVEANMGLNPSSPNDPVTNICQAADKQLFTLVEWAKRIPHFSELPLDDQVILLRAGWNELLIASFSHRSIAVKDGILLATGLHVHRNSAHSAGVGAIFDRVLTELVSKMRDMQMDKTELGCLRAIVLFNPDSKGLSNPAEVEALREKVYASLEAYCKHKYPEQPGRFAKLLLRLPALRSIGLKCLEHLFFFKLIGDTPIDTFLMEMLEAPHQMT
human Peroxisome Proliferator-activated Receptor delta (PPARd), PPARD (gene 5467), sequence (Q03181 whole entry, looked up, the tested form may be a part): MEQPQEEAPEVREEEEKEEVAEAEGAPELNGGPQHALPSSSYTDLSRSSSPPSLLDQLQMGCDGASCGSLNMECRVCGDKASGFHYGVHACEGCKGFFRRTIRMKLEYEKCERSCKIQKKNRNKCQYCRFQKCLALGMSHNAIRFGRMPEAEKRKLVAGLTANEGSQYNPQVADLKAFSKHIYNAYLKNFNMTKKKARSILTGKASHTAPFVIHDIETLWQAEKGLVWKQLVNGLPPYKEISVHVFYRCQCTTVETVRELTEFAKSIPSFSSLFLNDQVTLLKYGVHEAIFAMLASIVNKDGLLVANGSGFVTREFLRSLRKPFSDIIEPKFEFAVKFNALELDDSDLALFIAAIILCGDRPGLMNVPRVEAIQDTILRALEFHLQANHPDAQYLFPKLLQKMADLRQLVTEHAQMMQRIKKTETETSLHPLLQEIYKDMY
Nuclear receptor subfamily 1 group I member 3 (Homo sapiens), sequence (Q14994 whole entry, looked up, the tested form may be a part): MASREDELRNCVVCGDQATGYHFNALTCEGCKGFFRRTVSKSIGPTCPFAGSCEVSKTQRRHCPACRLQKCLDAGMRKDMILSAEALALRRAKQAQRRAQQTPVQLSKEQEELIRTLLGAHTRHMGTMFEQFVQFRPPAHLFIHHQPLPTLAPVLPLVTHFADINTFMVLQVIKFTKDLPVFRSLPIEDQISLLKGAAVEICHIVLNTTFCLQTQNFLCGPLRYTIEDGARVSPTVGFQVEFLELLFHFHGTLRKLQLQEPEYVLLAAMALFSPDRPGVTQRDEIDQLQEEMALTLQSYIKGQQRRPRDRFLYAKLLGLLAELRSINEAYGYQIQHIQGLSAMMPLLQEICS

`C[N+](C)(C)CC(=O)O`: the molecule was called inactive in [1], in assay [2], in assay [3], in [4], in assay [5] and in [6]. Besides, the molecule was classed as inactive in assay [7], in assay [8] and in assay [9].

Consider `CN1C[C@H](C(=O)N[C@]2(C)O[C@@]3(O)[C@@H]4CCCN4C(=O)[C@H](Cc4ccccc4)N3C2=O)C=C2c3cccc4[nH]cc(c34)C[C@H]21`, for which the outcome in assay [10], in [1], in assay [11], in [12], in [13] and in assay [15] was inactive. Further, the outcome in assay [7] and in assay [16] was inactive. In assay [14], the AC50 was 534 nM (active).

In the case of `C=C(Cl)CCl`, the molecule was classed as inactive in [17], in [18], in assay [1], in assay [11], in assay [2] and in assay [13]. Further, the molecule was called inactive in assay [4], in assay [5], in assay [6], in [15] and in assay [7].

Regarding `CCOC(=O)N(C)N=O`, the call in assay [17], in assay [1], in assay [2], in [13], in assay [3] and in [16] was inactive. The result in assay [8] and in assay [9] was inactive.

`[CH3][Sn]([Cl])([Cl])[Cl]`: the outcome in assay [17], in assay [18], in assay [19], in assay [11], in assay [2] and in assay [14] was inactive. For the same molecule, the result in assay [4] and in assay [5] was inactive.

In the case of `O=[N+]([O-])c1ccc(Cl)cc1`, the call in assay [1], in assay [11], in [12], in [13], in assay [20] and in assay [5] was inactive. The result in assay [15], in assay [7], in [16], in assay [8] and in assay [9] was inactive.
